The campaign covered roughly 1,200 compounds. About 210 (18%) were called active. Rule as the data show it: active = inhibition above about 30%; inactive = the rest. Only a sample is shown.

Consider 91 compounds from PubChem BioAssay AID2069 (Sanford-Burnham Center for Chemical Genomics, 2009).

The nature of this assay: fluorescence readout artefact check – biochemical, HTRF, uHTS, artefact control for SUMOylation inhibitor project, confirmation (AID 2069). Conditions: HTRF interference counterscreen, at 35 µM, hits give high values. A general note: Time-resolved FRET reads energy transfer from a long-lived donor to a nearby acceptor.
The inhibition is the drop in the measured response relative to a control, in per cent. Consider `CCCCOc1ccc(/C=C/C(=O)Nc2ccc(C(N)=O)cc2)cc1`, for which the inhibition was 10.9% (inactive). Next, `CCOC(=O)N1CCN(C(=O)c2cccn3c(=O)c4cc(Br)ccc4nc23)CC1`: 49.9% (active).

As to `COC(=O)c1c(NC(=O)COC(=O)c2ccc(NC(=O)CC#N)cc2)sc2c1CCCCC2`, the inhibition was 4.25% (inactive). Next, `Cc1ccc(NC(=O)CN2C(=O)S/C(=C/c3ccc(O)c([N+](=O)[O-])c3)C2=O)cc1C`: -1.6% (inactive); `COC1=C(Nc2ccccc2OC)C(=O)c2ccccc2C1=O`: -37.9% (inactive); `CCCS(=O)(=O)c1c(S(=O)(=O)CCC)c2c(N)cccn2c1C(=O)c1ccc(Br)cc1`: 6.7% (inactive). Next, `COc1ccc(/C=N/Nc2cc(N3CCCC3)nc(N3CCCC3)n2)cc1`: 27.9% (inactive). For `CC(C)CNC1=CC(=O)CC(c2ccco2)C1` (stereo unspecified) the value was -0.9% (inactive). For the compound `CC(=O)Nc1ccc(S(=O)(=O)Nc2nc3ccccc3nc2Nc2ccc3ccccc3c2)cc1`, the inhibition is 18.6% (inactive). `OCCNC(=S)Nc1ccc2nsnc2c1`: the inhibition was 10.1% (inactive).

Regarding `Cc1cc(/C=C2\C(=O)NN(c3ccccc3)C2=O)c(C)n1-c1ccccc1O`, the inhibition was -1.5% (inactive). For `O=C1NC(=O)c2cc(NC(=O)C3CCCCC3)ccc21` the value was 25.4% (inactive); for `Cc1c(Br)c(O)c(Br)c2sc(=O)oc12`, -25.6% (inactive). With `O=C(NCc1ccccc1)Nc1cccn(Cc2ccccc2Cl)c1=O`, the inhibition is 1.3% (inactive). For `O=C1NC(=Nc2ccc3ccccc3c2)S/C1=C/c1ccco1` the value was 9.5% (inactive); for `CCOc1ccc(S(=O)(=O)N2CCCC(C(=O)NCc3ccco3)C2)cc1` (stereo unspecified), -1.5% (inactive); for `N#Cc1c(N(CCO)CCO)nc(N)c2c(N)nc3c(c12)CC(=O)N3CC1CCCO1` (stereo unspecified), 41.8% (active). Next, `C=CCN1C(=O)N(CC=C)c2cccc3cccc1c23`: -6.45% (inactive); `O=C(CC1CS(=O)(=O)CC1CC(=O)Oc1ccccc1F)Oc1ccccc1F` (stereo unspecified): 5.6% (inactive). Next, `O=C(Nc1ccccc1)Nc1ccno1`: 47.1% (active). Consider `CC(=O)NC1C(=O)N(CCN2CCOCC2)c2ccc(F)cc21` (stereo unspecified), for which the inhibition is 28.6% (inactive).

For the compound `Oc1ccc2ccccc2c1C=NCc1cn2ccsc2n1`, the inhibition is 0.1% (inactive). For `COCCCn1c(C(=O)N2CCOCC2)cc2c(=O)n3ccccc3nc21` the value was 52.1% (active). For `CCc1ccc(NC(=O)NNC(=O)c2cc3ccccc3cc2O)cc1` the value was 8.2% (inactive).

Consider `Cc1ccc(NC(=O)CSc2nnc(-c3ccco3)c(-c3ccco3)n2)cc1`, for which the inhibition is 0.35% (inactive). For `Cc1c(CC(=O)O)c(=O)oc2c(C)c(OCc3ccccc3Br)ccc12` the value was -1.95% (inactive). For `O=C(CSc1ccc(Br)c2cccc(Cl)c12)Nc1ccc(S(=O)(=O)Nc2nccs2)cc1` the value was -50.4% (inactive); for `C=CCc1cccc(/C=N/NC(=O)CNc2cccc3ccccc23)c1O`, 4.7% (inactive). Next, `CCCC(=O)NC(=S)Nc1cccc2c(O)cccc12`: 11.1% (inactive).

For `Cc1cccc(S(=O)(=O)C(C#N)c2nc3ccccc3nc2N2CC(C)OC(C)C2)c1` (stereo unspecified), the inhibition is 9.45% (inactive).

As to `O=C(Nc1nnc(-c2ccccc2)o1)c1nc2ccccc2s1`, the inhibition is 11.1% (inactive).

With `O=C(O)c1cc(-c2ccco2)nn1-c1ccc(Cl)cc1`, the inhibition was 1.75% (inactive). For `Cc1n[nH]c(=S)n(NC(=O)/C=C/C(=O)Nn2c(=S)[nH]nc(C)c2=O)c1=O` the value was 51.5% (active); for `S=C(Nc1cccc(Cl)c1)Nc1ccc2cn[nH]c2c1`, 2.35% (inactive).

With `N#C/C(=C\c1ccc(-c2ccc([N+](=O)[O-])cc2)o1)C(=O)Nc1nc(-c2cccs2)cs1`, the inhibition was 0.8% (inactive). For `Cc1cc(NC(=O)CSc2nc3cc(C(=O)NCCCOC(C)C)ccc3c(=O)n2Cc2ccco2)no1` the value was 6.6% (inactive).

Take `C=CCOc1c(Cl)cc(CNc2ccc3[nH]c(=O)[nH]c3c2)cc1OC`: the inhibition is -12.6% (inactive). For `CN1CCCc2cc3c(C(F)(F)F)cc(=O)oc3nc21` the value was 57.5% (active).

Turning to `O=C(N/N=C/c1ccc(-c2cccc([N+](=O)[O-])c2)o1)c1ccccc1O`, the inhibition is 2.3% (inactive). Take `N#Cc1c2nc3ccccc3nc2n2cc(NC(=O)c3ccc(F)cc3)ccc12`: the inhibition is 3% (inactive).

`COC(=O)c1scc(C)c1NC(=O)C(Cl)c1ccccc1` (stereo unspecified): the inhibition is 0.85% (inactive).

With `S=C(Nc1ccc2nsnc2c1)N1CCCCC1`, the inhibition was 16.2% (inactive). For `CN(C)CCCn1c(N)c(C#N)c2nc3ccccc3nc21` the value was 39.2% (active); for `Nc1ccc2nn(-c3ccccc3)nc2c1`, 66% (active); for `Cc1oc2c(c(C)cc3oc(=O)c(CC(=O)NCC(=O)NCC(=O)O)c(C)c32)c1C`, 52.3% (active). Next, `Cc1ccc(C2Nc3cccc4cccc(c34)N2)s1`: -32.4% (inactive); `CC1=NN(c2ccc(C(=O)O)cc2)C(=O)/C1=C\c1ccc(OC(=O)c2cccs2)cc1`: 12.1% (inactive); `N#Cc1ccsc1NC(=O)CN1CCN(c2ccc(O)cc2)CC1`: 14.3% (inactive). With `CC1=NN(c2ccccc2)C(=O)C1`, the inhibition was 7.95% (inactive).

Regarding `O=C(N/N=C/c1ccccc1)c1ccc(CN2C(=O)c3cccc4cccc2c34)cc1`, the inhibition was 38.8% (active). Next, `Cc1ccc(NC2=CC(=O)C(=O)c3ccccc32)cc1`: -12.4% (inactive). For `Cc1nn(CC(=O)Nc2ccc(C(=O)N(C)C)cc2)c(=O)c2ccccc12` the value was -0.95% (inactive); for `CN(C)c1ccc(NC(=O)c2sc(SCC(=O)Nc3ccc(Br)cc3)nc2N)cc1`, 8.25% (inactive). For `CCc1ccc(OCC(=O)N/N=C2\CC(=O)c3ccccc32)cc1` the value was -2.45% (inactive); for `[O-]/C(=C(\C(=S)Nc1cccc2ccccc12)[n+]1ccccc1)c1ccc(Cl)s1`, -8.3% (inactive); for `Cc1oc2c(c(C)cc3oc(=O)c(CC(=O)NCC(=O)NCC(=O)NCC(C)O)c(C)c32)c1C` (stereo unspecified), 47.8% (active).

With `COc1cccc(/C=N\NC(=O)C2=NNC(=O)C2C)c1O` (stereo unspecified), the inhibition is 24.4% (inactive). Next, `NC(=O)CC(NC(=O)Cc1ccc(Br)cc1)c1ccc(NCCOc2ccccc2)c([N+](=O)[O-])c1` (stereo unspecified): 7.3% (inactive); `N#Cc1c2ccc(OCC(N)=O)cc2n2ccccc12`: 35.8% (active); `COc1ccc(CNC(=O)c2c(N)n(CCCN3CCOCC3)c3nc4ccccc4nc23)cc1`: 17.5% (inactive). For `O=[N+]([O-])c1cc(C=Nc2cccc3c(O)cccc23)ccc1Cl` the value was -17.1% (inactive); for `Cc1ccc(NC(=O)Cn2c(=O)oc3cc(S(=O)(=O)N4CCC(C)CC4)ccc32)cc1C`, -3.55% (inactive). `S=c1[nH]nc(-c2cc(-c3ccccc3)n[nH]2)n1/N=C/c1ccc(Br)s1`: the inhibition was -6.25% (inactive). For `COc1ccc2c(c1)c(=O)oc1c(C)c(OCc3ccc(C(=O)O)cc3)ccc12` the value was 31.4% (active). Take `Nc1ccc2c(c1)C/C(=C/c1ccco1)C2=O`: the inhibition was 62.9% (active). Next, `N=C1/C(=C/c2cccn2Cc2ccc(Cl)cc2)C(=O)N=C2SC=CN12`: 18.8% (inactive); `CN(C)c1cccc(C(=O)OCc2cc(=O)oc3cc(O)ccc23)c1`: 3.4% (inactive). `CCOC(=O)c1nn(-c2ccc3c(c2)CCN3C(C)=O)cc1O`: the inhibition is 48.8% (active).

In the case of `C/C(=N\NC(=O)c1cc(O)cc(O)c1)c1ccc(NC(=O)Cc2ccccc2)cc1`, the inhibition is 25.6% (inactive). Next, `CC(=O)OCCNc1cc(SCc2ccco2)c2nonc2c1[N+](=O)[O-]`: -1.55% (inactive). For `CC(C)(C)C1CCC2(CC1)Nc1cccc3cccc(c13)N2` the value was -2.5% (inactive); for `O=C1CC(c2ccco2)CC(O)=C1C=Nc1cc(Cl)ccc1Cl` (stereo unspecified), 1.35% (inactive); for `CN(C)/C=N/c1nc2nccc(-c3ccc(F)cc3)n2n1`, 37.5% (active). For `O=C(N/N=C/c1ccc([N+](=O)[O-])o1)c1cc2c(ccc3ccccc32)o1`, the inhibition was 20.9% (inactive). Next, `CCOc1ccc(N2C(=O)c3ccc(C(=O)OCC(=O)N(CC)C4CCS(=O)(=O)C4)cc3C2=O)cc1` (stereo unspecified): -4.1% (inactive). For `COc1ccc(CNC(=O)c2c(C)oc3c2C(=O)c2ccccc2C3=O)cc1` the value was 5.35% (inactive). Next, `COc1ccc(OC)c(/C=N/NC(=O)CCc2ccc(O)c(O)c2)c1`: 17.9% (inactive); `N#Cc1c(N(CCO)CCO)nc(N)c2c(N)nc3c(c12)CC(=O)N3Cc1cccs1`: 25.1% (inactive); `CCCCCC(=O)Nc1ccc(-c2cn3cccnc3n2)cc1`: 49.3% (active).

Consider `Cc1cc2c(NC(=O)Nc3ccccc3)cccc2nn1`, for which the inhibition was -6.1% (inactive). For `S=c1[nH]nc(-c2cc(-c3ccccc3)n[nH]2)n1/N=C/c1c(Cl)cccc1Cl` the value was 6.95% (inactive); for `CCc1cc2c(=O)nc3n(c2s1)Cc1ccccc1/C3=C(/O)c1cccc([N+](=O)[O-])c1`, 17% (inactive); for `O=[N+]([O-])c1ccc(C=Nc2ccc(Cl)c([N+](=O)[O-])c2)s1`, 6.5% (inactive). Next, `O=C(/C=C/c1ccco1)NC(=S)Nc1cc(-c2nc3ccccc3s2)ccc1Cl`: 3.15% (inactive). Next, `COc1ccc(S(=O)(=O)C(C#N)c2nc3ccccc3nc2N2CCC(C)CC2)cc1` (stereo unspecified): -6% (inactive); `Cc1cc(C)c(S(=O)(=O)/N=C2/C=C(SCC(=O)O)C(=O)c3ccccc32)cc1C`: -10.7% (inactive); `COc1cc(/C=C(\C#N)C(=O)Nc2cccc(C(=O)O)c2)ccc1OCc1ccc(Cl)cc1`: 19.7% (inactive). In the case of `COc1ccc(/C=N/N=C2/CC(C)(C)Cc3n[nH]c(=O)cc32)cc1`, the inhibition is 0.85% (inactive). For `CN(Cc1ccco1)C(=O)c1cc2c(s1)-c1ccc(Cl)cc1S(=O)(=O)C2` the value was -9.15% (inactive). For `CCOC(=O)N1CCN(C2=C(NS(=O)(=O)c3ccc(NC(C)=O)cc3)C(=O)c3ccccc3C2=O)CC1` the value was -27.3% (inactive); for `CN(C)/C=C1\Oc2ccc3ccccc3c2C1=O`, -6.85% (inactive).
